This is an account of results in PubChem BioAssay AID1210 (NMMLSC, 2008).

Molecules are shown by their SMILES. The source made the active and inactive calls.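 Rule for the calls: active = blocks over 70% of labeled estradiol binding at 10 µM, or over a set limit at 100 nM; inactive = the rest.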

This assay has as its target Estrogen receptor beta (Homo sapiens) (UniProt Q92731). Description: displacement of fluorescent estrogen from ERbeta – cell-based, Cos7 ERbeta-GFP, flow cytometry, primary screen (AID 1210).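 Note: 0% = DMSO vehicle wells and 100% = complete loss of labeled estradiol signal.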 The following applies: fluorescent estrogen binding, stronger effect = higher value. On the technique in general: In flow cytometry, cells or beads pass a laser one at a time.
Setting [1] is: ligand binding inhibition, at 0.1 µM.

Chain of Estrogen receptor beta (Homo sapiens) (Q92731 whole entry, looked up): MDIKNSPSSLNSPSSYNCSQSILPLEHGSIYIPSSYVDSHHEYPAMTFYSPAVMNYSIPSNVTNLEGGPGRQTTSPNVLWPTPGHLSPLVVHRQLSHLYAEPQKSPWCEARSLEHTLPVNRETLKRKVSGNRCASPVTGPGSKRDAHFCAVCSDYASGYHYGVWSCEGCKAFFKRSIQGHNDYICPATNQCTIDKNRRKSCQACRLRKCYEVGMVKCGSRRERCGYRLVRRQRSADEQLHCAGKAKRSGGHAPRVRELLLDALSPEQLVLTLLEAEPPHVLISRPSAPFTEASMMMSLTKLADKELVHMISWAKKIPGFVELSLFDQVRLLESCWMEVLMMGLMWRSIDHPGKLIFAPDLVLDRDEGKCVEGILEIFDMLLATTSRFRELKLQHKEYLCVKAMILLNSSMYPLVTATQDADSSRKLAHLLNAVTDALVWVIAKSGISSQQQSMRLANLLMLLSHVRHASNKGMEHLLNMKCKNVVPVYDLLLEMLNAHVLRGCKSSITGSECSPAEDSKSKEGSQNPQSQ

The inhibition is the share of the control response that was lost under treatment. Consider `CC(=O)c1ccc(NC(=S)N2CCCC(CO)C2)cc1` (stereo not given), for which the inhibition (at 10 µM) was 49% (inactive) and the inhibition under setting [1] amounted to 13%.

`Cc1cc(Cl)ccc1OCC(=O)OC(C)C(=O)N(C)C` (stereo not given): the inhibition is, setting by setting: (at 10 µM) 35% (inactive); under setting [1], 12%.

On to `CCCCCCNC(=O)c1cc(-c2ccco2)nc2ccccc12`, for which the inhibition (at 10 µM) is 92% (active) and the inhibition under setting [1] is 2%.

As to `CCOc1ccccc1C1C(C#N)=C(N)Nc2onc(-c3ccccc3)c21` (stereo not given), the inhibition is 5% (inactive) (at 10 µM) and 38% under setting [1].

Regarding `CCc1ccc2[nH]c(=O)c(C3C(C#N)=C(N)Oc4c3ccc3cccnc43)cc2c1` (stereo not given), the inhibition by setting is: (at 10 µM) 23% (inactive); under setting [1], 36%.

As to `COc1ccc(C2CC(c3ccccc3)=NN2c2ccc(N)cc2)cc1` (stereo not given), the inhibition reads like this: (at 10 µM) 69% (inactive); under setting [1], 23%.

For `O=C1OC(c2ccc(O)cc2)(c2ccc(O)cc2)c2ccccc21`, the inhibition (at 10 µM) was 51% (inactive) and the inhibition under setting [1] stood at 11%.

Turning to `C/C=C(/C(=C/C)c1ccc(O)cc1)c1ccc(O)cc1`, the inhibition reads like this: (at 10 µM) 55% (active); under setting [1], 85%.

Take `Cn1cccc1/C=C1\SC(=O)N(c2ccc(O)cc2)C1=O`: the inhibition runs as follows: (at 10 µM) 31% (inactive); under setting [1], 7%.

`COc1ccc(C2Nc3ccccc3C(=O)N2Cc2ccccc2)cc1Cn1nnc2ccccc21` (stereo not given): the inhibition is 38% (inactive) (at 10 µM) and 45% under setting [1].

In the case of `Cc1csc2nc(CCNS(=O)(=O)c3ccc4c(c3)OCCO4)cn12`, the inhibition runs as follows: (at 10 µM) 13% (active); under setting [1], 87%.

For `CCOC(=O)CN1C(c2ccc(O)cc2)Nc2ccc(Br)cc2C1c1ccccc1` (stereo not given), the inhibition (at 10 µM) was 48% (inactive) and the inhibition under setting [1] was determined as 23%.

As to `O=C(OCC(=O)N1CCN(C(=O)c2ccco2)CC1)c1cc(-c2ccco2)nc2ccccc12`, the inhibition is, setting by setting: (at 10 µM) 25% (inactive); under setting [1], 33%.

In the case of `Cc1cc(C)cc(OCC(=O)Nc2ccc(N3CCCC3)cc2)c1`, the inhibition is 71% (active) (at 10 µM) and 37% under setting [1].

As to `Oc1ccc(-c2nccc(-c3cccs3)n2)cc1`, the inhibition runs as follows: (at 10 µM) 28% (inactive); under setting [1], 14%.

With `Cc1ccc(C2=Nc3ccccc3N=C(c3ccco3)C2)c(O)c1`, the inhibition is, setting by setting: (at 10 µM) 2% (inactive); under setting [1], 29%.

For the compound `COc1ccc(/C=N/NC(=O)c2nc(-c3ccccc3)cc(-c3ccccc3)n2)cc1O`, the inhibition is, setting by setting: (at 10 µM) 71% (active); under setting [1], 81%.

Turning to `CC(O)C1CCC2C3CC[C@H]4CC(O)CCC4(C)C3CC3(OCCO3)C12C` (stereo not given in full), the inhibition is, setting by setting: (at 10 µM) 18% (inactive); under setting [1], 13%.

On to `O=C(Cc1cccs1)Nc1ccccn1`, for which the inhibition (at 10 µM) is 39% (inactive) and the inhibition under setting [1] stood at 10%.

For `CC(=O)N1c2ccc3ccccc3c2C2C=CCC2C1c1ccc(Br)cc1` (stereo not given), the inhibition is 8% (inactive) (at 10 µM) and 3% under setting [1].

`O=C(Cc1cccs1)Nc1ccc(-c2nnn(CC(=O)N3CCOCC3)n2)cc1`: the inhibition was 30% (inactive) (at 10 µM) and 2% under setting [1].

With `COc1ccc(CNC(=O)COC(=O)c2cc(-c3ccco3)nc3ccccc23)cc1`, the inhibition is 18% (inactive) (at 10 µM) and 8% under setting [1].

With `Oc1ccc(-c2csc(-c3c[nH]c4ccccc34)n2)c(O)c1`, the inhibition is 81% (active) (at 10 µM) and 29% under setting [1].

As to `CC1(C)CC(=O)C2=C(C1)OC(c1ccc(O)cc1)C(C#N)=C2N` (stereo not given), the inhibition (at 10 µM) was 47% (inactive) and the inhibition under setting [1] came to 49%.

Regarding `CCc1ccc(Nc2nc(N)nc(CSc3nnnn3-c3ccccc3)n2)cc1`, the inhibition (at 10 µM) is 67% (inactive) and the inhibition under setting [1] came out at 8%.

Consider `CCc1ccc2[nH]c(=O)c(CN(Cc3ccc4c(c3)OCO4)C(=O)c3ccco3)cc2c1`, for which the inhibition (at 10 µM) is 13% (inactive) and the inhibition under setting [1] was determined as 6%.

As to `CCN(CC)c1ccc(-c2nn3c(-c4ccccc4OC)nnc3s2)cc1`, the inhibition is, setting by setting: (at 10 µM) 32% (inactive); under setting [1], 24%.

In the case of `O=C(Nc1nccs1)c1ccc2nccnc2c1`, the inhibition (at 10 µM) is 36% (inactive) and the inhibition under setting [1] came to 25%.

For the compound `CC1CCc2c(sc(NC(=O)c3ccc(Cn4cc([N+](=O)[O-])cn4)o3)c2C#N)C1` (stereo not given), the inhibition is, setting by setting: (at 10 µM) 19% (inactive); under setting [1], 58%.

For the compound `Clc1ccc2nc(-c3ccccn3)c(Nc3ccc4c(c3)OCO4)n2c1`, the inhibition reads like this: (at 10 µM) 60% (inactive); under setting [1], 2%.

Take `O=C(Cc1ccccc1)Nc1ccc2oc(-c3cccnc3)nc2c1`: the inhibition is 65% (inactive) (at 10 µM) and 20% under setting [1].

For `O=C(c1cc2c(s1)CCC2)N1CCN(c2ccccc2)CC1`, the inhibition (at 10 µM) was 52% (inactive) and the inhibition under setting [1] stood at 7%.

As for `ON=C1/C(=N\O)CC2(C/C1=N/O)OCCO2`, the inhibition is 28% (inactive) (at 10 µM) and 31% under setting [1].

`O=C(COC(=O)CCOc1ccccc1)NCc1ccco1`: the inhibition is, setting by setting: (at 10 µM) 54% (inactive); under setting [1], 37%.

On to `COc1ccc2nc3oc(C(=O)N4CCN(c5cccc(C(F)(F)F)c5)CC4)cc3cc2c1`, for which the inhibition is 24% (inactive) (at 10 µM) and 47% under setting [1].

On to `Cc1cccn2c(=O)c3cc(C(=O)O)n(C)c3nc12`, for which the inhibition is 60% (inactive) (at 10 µM) and 11% under setting [1].

As for `Cc1ccc(-n2c(SCC(=O)NNC(=S)Nc3ccccc3)nc3ccccc3c2=O)cc1`, the inhibition was 34% (inactive) (at 10 µM) and 4% under setting [1].

As for `COc1ccc(N=C2NC(=O)S/C2=C\c2ccc(N(C)C)cc2)cc1`, the inhibition is 59% (inactive) (at 10 µM) and 4% under setting [1].

In the case of `Cc1ccc(C)c(SCC(=O)OCC(=O)c2ccco2)c1`, the inhibition (at 10 µM) is 50% (inactive) and the inhibition under setting [1] is 57%.

With `CC1(C)OC(C)(C)/C(=C/Nc2ccc(O)cc2)C1=O`, the inhibition is 58% (inactive) (at 10 µM) and 58% under setting [1].
